In the library only some 3.5% were active in any assay of this set; here they are far more common.
MITF primary = blocks human microphthalmia-associated transcription factor. 650,000 compounds, 0.91% hits. inhibition, % at 2.6 µM. O75030. AID 1259374. AlphaScreen MITF homodimerization, bead proximity signal; in the data active = inhibition above about 50%;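 note: 0% = vehicle wells with protein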
FBW7 act = activators of human E3 ligase FBW7. AlphaScreen FBW7–phospho-cyclin E peptide binding, activator screen. normalized activity (activation), % at 26.1 µM. 650,000 compounds, 0.13% hits. AID 1259310; in the data active = normalized activity above about 1.9%;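 note: purified mutant Fbw7 with reduced substrate affinity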
TEAD-YAP inh = TEAD-YAP interaction inhibition; HEK-TIYL cells, TEAD-Gal4/YAP UAS-luciferase luminescence; AID 1259422; inhibition, % at 9.12 µM; 640,000 compounds, 1.4% hits; in the data active = inhibition above about 32%;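 note: 0% = median of test compound wells and 100% = reference inhibitor wells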
GPR151 ag = human GPR151 activation; Q8TDV0; PathHunter beta-arrestin GPR151 cells, luminescence; activation, % at 11.2 µM; 650,000 compounds, 1% hits; AID 1508602; in the data active = activation above about 4.9%;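 note: 0% = median of compound wells and 100% = cells with positive control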
Target sequence (Q8TDV0 whole entry, looked up): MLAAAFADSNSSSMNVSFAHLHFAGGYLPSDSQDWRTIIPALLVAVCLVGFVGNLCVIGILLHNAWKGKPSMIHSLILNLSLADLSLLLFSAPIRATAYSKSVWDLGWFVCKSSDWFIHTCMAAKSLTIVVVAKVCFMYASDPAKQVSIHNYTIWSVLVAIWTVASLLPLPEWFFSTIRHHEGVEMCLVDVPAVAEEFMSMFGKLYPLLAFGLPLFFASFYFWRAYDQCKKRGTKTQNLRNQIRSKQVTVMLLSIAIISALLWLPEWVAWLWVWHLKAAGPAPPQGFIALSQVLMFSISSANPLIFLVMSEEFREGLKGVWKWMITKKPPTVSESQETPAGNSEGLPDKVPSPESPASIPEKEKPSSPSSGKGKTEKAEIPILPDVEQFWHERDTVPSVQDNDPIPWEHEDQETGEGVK
MITF inh conf = confirmation of human MITF inhibitors | shares compounds with MITF primary | AlphaScreen MITF homodimerization, biotin/His-MITF beads | inhibition, % at 2.6 µM | 4,700 compounds, 16% hits | AID 1259372;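 active = inhibition above a cutoff derived from the DMSO control wells, cut at about 28% in these data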;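 note: 0% = MITF dimer wells with DMSO only; inhibitors lower the bead chemiluminescence by keeping MITF from dimerizing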
AlphaScreen DR = AlphaScreen optical interference, dose response counter-screen; shares compounds with MITF primary; AlphaScreen optical interference counterscreen, cell-free; IC50, µM; 480 compounds, 6% hits; call rule not given here
AlphaScreen intf2 = counter-screen: compounds optically interfering with AlphaScreen; shares compounds with MITF primary; LysRS AlphaScreen counterscreen, signal interference, triplicate; inhibition, % at 2.6 µM; 4,700 compounds, 7.6% hits;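 active = inhibition above a cutoff derived from the DMSO control wells, cut at about 30% in these data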
Active calls of the source: *; / = not tested or not shown.

SMILES	MITF primary	FBW7 act	TEAD-YAP inh	GPR151 ag	MITF inh conf	AlphaScreen intf2	others
COC1(OC)N=C(N)C2(C#N)C(c3ccc(NC(C)=O)cc3)C12C#N (stereo not given)	51*	0	-1	0	-2	7
COc1ccccc1C(=O)Nc1noc2ccccc12	15	0	27	-5	/	/
CCCCC(CC)CNCC(O)COCc1ccc(OC)c(OC)c1 (stereo not given)	65*	0	4	-1	21	27
Ic1cccc(Nc2ncnc3sccc23)c1	6	0	-9	2	/	/
CNCCCOc1ccc(C)cc1OC	52*	0	-4	2	-2	2
Cc1ccc(Cc2cnc(NC(=O)COc3ccccc3C)s2)cc1	10	0	17	0	/	/
N#Cc1c(NC(=O)C(=O)c2c[nH]c3ccccc23)sc2c1CCCC2	0	0	1	0	/	/
CC(C)(C)c1ccc(C(=O)NC(CC(=O)O)c2cccc([N+](=O)[O-])c2)cc1 (stereo not given)	2	0	10	0	/	/
Cc1cccc(C)c1OCCCCN1CCNCC1	64*	0	7	1	5	2
O=C(c1cccs1)N1CCN(Cc2ccccc2C(F)(F)F)CC1	70*	0	4	1	-5	0
Oc1ccc(CNc2cccc(Br)c2)c2cccnc12	27	-1	1	-1	/	/
COc1cc(CN2CCN(C(=O)CC(C)C)CC2)c([N+](=O)[O-])cc1OC	60*	0	-7	-1	2	-2
COc1ccc(OC)c(CN2CCN(S(C)(=O)=O)CC2)c1	60*	0	12	-1	11	11
CC1CCC(N2CCN(Cc3ccc([N+](=O)[O-])cc3)CC2)CC1 (stereo not given)	65*	0	2	-1	12	13
CCN(CC)c1nc(NCc2cccc(C(F)(F)F)c2)nc(Nc2ccc(C(F)(F)F)cc2)n1	8	0	6	0	/	/
O=C(COC(=O)c1cc(=O)c2ccccc2o1)NCc1ccccc1	3	0	0	-1	/	/
O=[N+]([O-])c1ccc(S(=O)(=O)N2CCN(Cc3cccc(Br)c3)CC2)cc1	77*	0	-7	1	9	13
O=C(Nc1nc2c(s1)CCCC2)c1ccccc1I	-2	0	-75	2	/	/
CCCCOc1ccc(CN2CCN(CCOCCO)CC2)cc1	76*	0	6	2	18	-1
CN(C)c1cc(C(=O)NC(C)(C)C)nc(N(C)C)n1	-2	0	4	2	/	/
O=[N+]([O-])c1ccc(/C=N/Nc2nc(-c3ccc4c(c3)OCCO4)cs2)cc1	11	0	-1	4	/	/
COc1cc(CN2CCN(Cc3ccccc3[N+](=O)[O-])CC2)cc(OC)c1OC	62*	0	9	2	-1	5
Brc1cccc(OCCCn2ccnc2)c1	65*	0	4	0	3	0
COc1ccc(-c2coc3cc(OC)ccc3c2=O)cc1	-2	0	9	-1	/	/
C=CCn1c(SCC2OCCO2)nc2cc(C(=O)NCc3ccco3)ccc2c1=O	67*	0	20	0	-4	1
SMILES	MITF primary	FBW7 act	TEAD-YAP inh	GPR151 ag	MITF inh conf	AlphaScreen intf2	others
CCC1(CCC(=O)N2CCC(O)(c3ccc(Cl)cc3)CC2)CCC(=O)N1 (stereo not given)	-8	0	2	-1	/	/
Cc1ccc(-c2noc(C3CCCN(S(=O)(=O)c4ccc(C(C)(C)C)cc4)C3)n2)o1 (stereo not given)	77*	0	4	-1	12	15
COc1cc(OC)nc(Oc2cccnc2C(=O)NNc2ccccc2)n1	54*	-1	-7	2	36*	70*
O=C(C1CC1)N1CCN(c2ccc(-c3ccccn3)nn2)CC1	122*	-2	-15	-6	112*	101*
O=C(COc1ccccc1F)Nc1sccc1-c1nc2ccccc2s1	8	0	-13	1	/	/
O=C(/C=C\Nc1cccc(F)c1)c1cccs1	8	0	-4	-2	/	/
Cc1cc(OCCN2CCNCC2)cc(C(C)C)c1	66*	0	-3	2	-2	20
O=C(c1ccccc1F)N1CCN(Cc2ccccc2[N+](=O)[O-])CC1	62*	0	-3	0	7	17
CC(C)[C@H]1NC(=O)[C@H]2CN(S(=O)(=O)c3ccc(Cl)cc3)CCN2C1=O	22	0	-9	0	/	/
COc1ccc(CN2CCN(C(=O)CC(C)C)CC2)cc1Br	54*	0	-4	-2	4	15
COc1ccc(Nc2cc(N3CCCC3)c3noc4c3c2C(=O)c2ccccc2-4)cc1	2	0	-10	-1	/	/
Nc1cc(Nc2ccccc2CO)c(C(F)(F)F)cn1	-6	0	5	0	/	/
CC(C)CCNC(=O)c1cccn2c(=O)c3cc4ccccc4cc3nc12	-4	0	-29	0	/	/
Cc1cc(C)nc(Nc2ccc([N+](=O)[O-])cc2)n1	69*	0	-1	3	1	14
CC1CCC(=NNc2nc3ccccc3[nH]2)CC1 (stereo not given)	42	0	-20	1	/	/
COc1ccc(-n2nc(C(=O)Nc3ccc(F)c(Cl)c3)c3ccccc3c2=O)cc1	7	0	-1	-1	/	/
CCCCNCCOCCOc1ccc(C)c(C)c1	61*	0	1	1	0	4
COc1ccc(C(=O)NNC(=O)c2ccc([N+](=O)[O-])cc2[N+](=O)[O-])cc1	-2	0	1	1	/	/
O=C(Cc1ccncc1)N1CCNCC1	4	0	-7	0	/	/
O=C(NCc1nc(-c2cccnc2)n[nH]1)NC1CCCCC1	9	1	12	0	/	/
CCOc1cc(CN2CCN(Cc3ccc4c(c3)OCO4)CC2)ccc1O	75*	0	-8	0	14	13
O=C(NCCCO)c1ccc(OC2CCN(CCc3ccccc3)CC2)cc1	-2	0	5	0	/	/
O=C1/C(=C\c2ccco2)CC2CC1C/C(=C/c1ccco1)C2=O	52*	0	1	-2	17	-12
c1ccc(Nc2ccnc(N3CCc4ccccc4C3)n2)cc1	-1	0	-47	-1	/	/
Cc1nc(NCCCN2CCOCC2)c2c3c(sc2n1)CCCC3	74*	0	1	-1	-16	1
C=CCn1cc(CN2CCc3nc(N4CCCC4)[nH]c(=O)c3C2)c2ccccc21	6	0	4	2	/	/
CN(CCc1ccccn1)Cc1ccccc1[N+](=O)[O-]	57*	0	1	0	11	1
COc1ccc(NC(=O)CN2CCC(c3nc4ccc(Cl)cc4[nH]3)CC2)cc1	12	0	-2	-1	/	/
